Data published in the supplement of paper PMC7411054.
Where a name gives a salt, the structure may show the parent alone.

Legend:
Test in all cases: phenotypically active (imaging signature differs from DMSO and reproducible) at any of 0.3-9 uM (binary (1 = active, 0 = inactive)); higher = active
Settings in all cases: treatment time: 24 h
A549-ACTB-RAB5A = system: A549-ACTB-RAB5A
How it was run: (§1)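 Fifteen gene-edited A549, HepG2 and WPMY1 reporter lines (BFP segmentation plus GFP and RFP/FusionRed markers) were treated at 0.3, 1, 3 or 9 µM for 24 h, four wells each, then imaged live. Live-cell features per well were normalised to DMSO control wells. Deviation required ≥3 of 4 wells beyond the 95th percentile of DMSO Euclidean distances, and reproducibility required median replicate Pearson correlation above the 95th percentile of non-replicates. Phenotypic activity needed both criteria.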

A549-CANX-COX4 = system: A549-CANX-COX4
How it was run: as §1

A549-GM130-SQSTM1 = system: A549-GM130-SQSTM1
How it was run: as §1

A549-TP53BP1-CLTA = system: A549-TP53BP1-CLTA
How it was run: as §1

A549-TUBA1B-RELA = system: A549-TUBA1B-RELA
How it was run: as §1

HepG2-ACTB-RAB5A = system: HepG2-ACTB-RAB5A
How it was run: as §1

HepG2-CANX-COX4 = system: HepG2-CANX-COX4
How it was run: as §1

HepG2-GM130-SQSTM1 = system: HepG2-GM130-SQSTM1
How it was run: as §1

HepG2-TP53BP1-CLTA = system: HepG2-TP53BP1-CLTA
How it was run: as §1

HepG2-TUBA1B-RELA = system: HepG2-TUBA1B-RELA
How it was run: as §1

WPMY1-ACTB-RAB5A = system: WPMY1-ACTB-RAB5A
How it was run: as §1

WPMY1-CANX-COX4 = system: WPMY1-CANX-COX4
How it was run: as §1

WPMY1-GM130-SQSTM1 = system: WPMY1-GM130-SQSTM1
How it was run: as §1

WPMY1-TP53BP1-CLTA = system: WPMY1-TP53BP1-CLTA
How it was run: as §1

WPMY1-TUBA1B-RELA = system: WPMY1-TUBA1B-RELA
How it was run: as §1

Measured: phenotypically active

O=C(O)CC[N+](=O)[O-] [3-Nitropropionic acid]
inactive: A549-ACTB-RAB5A 0 | A549-CANX-COX4 0 | A549-GM130-SQSTM1 0 | A549-TP53BP1-CLTA 0 | A549-TUBA1B-RELA 0 | HepG2-ACTB-RAB5A 0 | HepG2-CANX-COX4 0 | HepG2-GM130-SQSTM1 0 | HepG2-TP53BP1-CLTA 0 | HepG2-TUBA1B-RELA 0 | WPMY1-ACTB-RAB5A 0 | WPMY1-CANX-COX4 0 | WPMY1-GM130-SQSTM1 0 | WPMY1-TP53BP1-CLTA 0 | WPMY1-TUBA1B-RELA 0

CC[C@H]1C[N@@]2CC[C@H]1C[C@H]2[C@@H](O)c1ccnc2ccc(O)cc12 [Hydrocupreine]
inactive: A549-ACTB-RAB5A 0 | A549-CANX-COX4 0 | A549-GM130-SQSTM1 0 | A549-TP53BP1-CLTA 0 | A549-TUBA1B-RELA 0 | HepG2-ACTB-RAB5A 0 | HepG2-CANX-COX4 0 | HepG2-GM130-SQSTM1 0 | HepG2-TP53BP1-CLTA 0 | HepG2-TUBA1B-RELA 0 | WPMY1-ACTB-RAB5A 0 | WPMY1-CANX-COX4 0 | WPMY1-GM130-SQSTM1 0 | WPMY1-TP53BP1-CLTA 0 | WPMY1-TUBA1B-RELA 0

COc1cc2c3cc1Oc1cc(ccc1O)C[C@@H]1c4c(cc(OC)c(O)c4Oc4cccc(c4)C[C@@H]3N(C)CC2)CC[N+]1(C)C [Tubocurarine chloride pentahydrate (+)]
inactive: A549-ACTB-RAB5A 0 | A549-CANX-COX4 0 | A549-GM130-SQSTM1 0 | A549-TP53BP1-CLTA 0 | A549-TUBA1B-RELA 0 | HepG2-ACTB-RAB5A 0 | HepG2-CANX-COX4 0 | HepG2-GM130-SQSTM1 0 | HepG2-TP53BP1-CLTA 0 | HepG2-TUBA1B-RELA 0 | WPMY1-ACTB-RAB5A 0 | WPMY1-CANX-COX4 0 | WPMY1-GM130-SQSTM1 0 | WPMY1-TP53BP1-CLTA 0 | WPMY1-TUBA1B-RELA 0

O=c1cccc2n1C[C@H]1CNC[C@H]2C1 [Cytisine nitrate hydrate]
inactive: A549-ACTB-RAB5A 0 | A549-CANX-COX4 0 | A549-GM130-SQSTM1 0 | A549-TP53BP1-CLTA 0 | A549-TUBA1B-RELA 0 | HepG2-ACTB-RAB5A 0 | HepG2-CANX-COX4 0 | HepG2-GM130-SQSTM1 0 | HepG2-TP53BP1-CLTA 0 | HepG2-TUBA1B-RELA 0 | WPMY1-ACTB-RAB5A 0 | WPMY1-CANX-COX4 0 | WPMY1-GM130-SQSTM1 0 | WPMY1-TP53BP1-CLTA 0 | WPMY1-TUBA1B-RELA 0

C[C@H]1CCC2(NC1)O[C@H]1C[C@H]3[C@@H]4CC[C@H]5C[C@@H](O[C@@H]6O[C@H](CO)[C@H](O[C@@H]7O[C@H](CO)[C@@H](O)[C@H](O[C@@H]8OC[C@@H](O)[C@H](O)[C@H]8O)[C@H]7O[C@@H]7O[C@H](CO)[C@@H](O)[C@H](O)[C@H]7O)[C@H](O)[C@H]6O)CC[C@]5(C)[C@H]4CC[C@]3(C)[C@H]1[C@@H]2C (stereo not given in full) [Tomatine]
inactive: A549-ACTB-RAB5A 0 | A549-CANX-COX4 0 | A549-GM130-SQSTM1 0 | A549-TP53BP1-CLTA 0 | A549-TUBA1B-RELA 0 | HepG2-ACTB-RAB5A 0 | HepG2-CANX-COX4 0 | HepG2-GM130-SQSTM1 0 | HepG2-TP53BP1-CLTA 0 | HepG2-TUBA1B-RELA 0 | WPMY1-ACTB-RAB5A 0 | WPMY1-CANX-COX4 0 | WPMY1-GM130-SQSTM1 0 | WPMY1-TP53BP1-CLTA 0 | WPMY1-TUBA1B-RELA 0

N#CC(CCN1CCC(C(=O)O)(c2ccccc2)CC1)(c1ccccc1)c1ccccc1 [difenoxin]
inactive: A549-ACTB-RAB5A 0 | A549-CANX-COX4 0 | A549-GM130-SQSTM1 0 | A549-TP53BP1-CLTA 0 | A549-TUBA1B-RELA 0 | HepG2-ACTB-RAB5A 0 | HepG2-CANX-COX4 0 | HepG2-GM130-SQSTM1 0 | HepG2-TP53BP1-CLTA 0 | HepG2-TUBA1B-RELA 0 | WPMY1-ACTB-RAB5A 0 | WPMY1-CANX-COX4 0 | WPMY1-GM130-SQSTM1 0 | WPMY1-TP53BP1-CLTA 0 | WPMY1-TUBA1B-RELA 0

NCC1(CC(=O)O)CCCCC1 [gabapentin]
inactive: A549-ACTB-RAB5A 0 | A549-CANX-COX4 0 | A549-GM130-SQSTM1 0 | A549-TP53BP1-CLTA 0 | A549-TUBA1B-RELA 0 | HepG2-ACTB-RAB5A 0 | HepG2-CANX-COX4 0 | HepG2-GM130-SQSTM1 0 | HepG2-TP53BP1-CLTA 0 | HepG2-TUBA1B-RELA 0 | WPMY1-ACTB-RAB5A 0 | WPMY1-CANX-COX4 0 | WPMY1-GM130-SQSTM1 0 | WPMY1-TP53BP1-CLTA 0 | WPMY1-TUBA1B-RELA 0

C/C=C1\CN2CC[C@]34c5cc(OC)ccc5N5C(=O)C(O)OC[C@@H]([C@H]53)[C@H]1C[C@H]24 (stereo not given in full) [10-Methoxy-o-demethyltsilanine]
inactive: A549-ACTB-RAB5A 0 | A549-CANX-COX4 0 | A549-GM130-SQSTM1 0 | A549-TP53BP1-CLTA 0 | A549-TUBA1B-RELA 0 | HepG2-ACTB-RAB5A 0 | HepG2-CANX-COX4 0 | HepG2-GM130-SQSTM1 0 | HepG2-TP53BP1-CLTA 0 | HepG2-TUBA1B-RELA 0 | WPMY1-ACTB-RAB5A 0 | WPMY1-CANX-COX4 0 | WPMY1-GM130-SQSTM1 0 | WPMY1-TP53BP1-CLTA 0 | WPMY1-TUBA1B-RELA 0

CC[N+](CC)(CCCNC1=CC(=O)C(NCCC[N+](CC)(CC)Cc2ccccc2)=CC1=O)Cc1ccccc1 [Benzoquinonium dibromide]
inactive: A549-ACTB-RAB5A 0 | A549-CANX-COX4 0 | A549-GM130-SQSTM1 0 | A549-TP53BP1-CLTA 0 | A549-TUBA1B-RELA 0 | HepG2-ACTB-RAB5A 0 | HepG2-CANX-COX4 0 | HepG2-GM130-SQSTM1 0 | HepG2-TP53BP1-CLTA 0 | HepG2-TUBA1B-RELA 0 | WPMY1-ACTB-RAB5A 0 | WPMY1-CANX-COX4 0 | WPMY1-GM130-SQSTM1 0 | WPMY1-TP53BP1-CLTA 0 | WPMY1-TUBA1B-RELA 0

CC1=CC(=O)C2=C(C)C[C@H](O)[C@@H]3[C@H](OC(=O)[C@H]3C)[C@@H]12 [Austricine hydrate]
inactive: A549-ACTB-RAB5A 0 | A549-CANX-COX4 0 | A549-GM130-SQSTM1 0 | A549-TP53BP1-CLTA 0 | A549-TUBA1B-RELA 0 | HepG2-ACTB-RAB5A 0 | HepG2-CANX-COX4 0 | HepG2-GM130-SQSTM1 0 | HepG2-TP53BP1-CLTA 0 | HepG2-TUBA1B-RELA 0 | WPMY1-ACTB-RAB5A 0 | WPMY1-CANX-COX4 0 | WPMY1-GM130-SQSTM1 0 | WPMY1-TP53BP1-CLTA 0 | WPMY1-TUBA1B-RELA 0

CN1[C@@H]2C[C@@H](OC(=O)[C@H](CO)c3ccccc3)C[C@H]1[C@@H]1O[C@@H]12 [Scopolamine hydrobromide]
inactive: A549-ACTB-RAB5A 0 | A549-CANX-COX4 0 | A549-GM130-SQSTM1 0 | A549-TP53BP1-CLTA 0 | A549-TUBA1B-RELA 0 | HepG2-ACTB-RAB5A 0 | HepG2-CANX-COX4 0 | HepG2-GM130-SQSTM1 0 | HepG2-TP53BP1-CLTA 0 | HepG2-TUBA1B-RELA 0 | WPMY1-ACTB-RAB5A 0 | WPMY1-CANX-COX4 0 | WPMY1-GM130-SQSTM1 0 | WPMY1-TP53BP1-CLTA 0 | WPMY1-TUBA1B-RELA 0
